# Data taken from PubChem BioAssay AID1851 (National Center for Advancing Translational Sciences (NCATS), 2009).
# Out of some 16,000 compounds screened, about 2,600 (16%) were called active. Another 20% or so got no clear call; they are omitted. Calls follow the shape of the dose curve; as a rule, active = well fitted curve in the direction sought with a large enough effect; inconclusive = small, poorly fitted or top-dose-only effect, or effect the other way; inactive = no such curve, though single readings can be large or run the other way. A selection follows.
# Molecular target: Cytochrome P450 2D6 (Homo sapiens) (UniProt P10635)
# Assay: Cytochrome panel assay with activity outcomes
# Settings: recombinant CYP, pro-luciferin dealkylation, luminescence, p450-cyp2d6; series mostly up to 57.1 µM; activity, negative = inhibition: at the top concentration
# % is scaled to controls: 0 for no effect and ±100 for the full control effect.
# Chain of Cytochrome P450 2D6 (Homo sapiens) (P10635 whole entry, looked up): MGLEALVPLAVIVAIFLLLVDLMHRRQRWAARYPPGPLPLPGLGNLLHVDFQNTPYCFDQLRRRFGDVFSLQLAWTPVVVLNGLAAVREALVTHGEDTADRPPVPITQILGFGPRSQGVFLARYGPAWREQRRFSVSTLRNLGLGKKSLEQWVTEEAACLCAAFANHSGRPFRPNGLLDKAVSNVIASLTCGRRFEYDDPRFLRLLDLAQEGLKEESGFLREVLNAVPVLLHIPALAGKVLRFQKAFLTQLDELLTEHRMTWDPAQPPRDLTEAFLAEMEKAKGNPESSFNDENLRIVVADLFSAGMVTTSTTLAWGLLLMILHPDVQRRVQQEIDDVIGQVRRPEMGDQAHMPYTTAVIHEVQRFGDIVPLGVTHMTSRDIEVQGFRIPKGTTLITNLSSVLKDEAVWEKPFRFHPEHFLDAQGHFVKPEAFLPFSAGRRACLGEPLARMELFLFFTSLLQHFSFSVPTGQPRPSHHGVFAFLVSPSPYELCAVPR
SMILES,"activity, negative = inhibition",AC50
CSc1nc(NC2CCCC2)c([N+](=O)[O-])c(NC2CCCC2)n1,-4.38% (inactive),–
O=C(O)CCC(=O)c1ccc2sc3ccccc3c2c1,-3.63% [at 11.4 µM] (inactive),–
Cc1ccc(S(=O)(=O)/N=C(/Nc2c(C)n(C)n(-c3ccccc3)c2=O)c2ccc(Cl)cc2)cc1,-9.19% (inactive),–
Cc1ccc(NC(=O)N(Cc2ccco2)C(C)c2ccco2)cc1C (stereo not drawn),-5.98% (inactive),–
Cn1c(=O)c2[nH]c(C3CCCC3)nc2n(C)c1=O,10.2% (inactive),–
O=[N+]([O-])c1ccc(C=Nc2ccc(Cl)cc2Cl)s1,-27.5% (inactive),–
CCOc1ccc(-n2ccnc2SCC(=O)Nc2nnc(CC)s2)cc1,-2.1% (inactive),–
O=C(O)CNCCc1ccccc1,3.94% [at 11.4 µM] (inactive),–
O=C(NNC(=S)NCc1ccco1)c1ccc(Cl)s1,-15.8% (inactive),–
COc1cc2c(cc1NC(=O)Nc1ccccc1)oc1ccccc12,–,10 µM (active)
O=C(c1cc(C(F)(F)F)cc(C(F)(F)F)c1)N1CCC2(CC1)CCN(c1ccncc1)CC2,–,15.8 µM (active)
O=C1CSc2ccc(C(=O)NCCC3=CCCCC3)cc2N1,-6.63% (inactive),–
C#CCOCCCC(=O)O,15.7% [at 11.4 µM] (inactive),–
COc1ccc(N2CCN(C(=S)Nc3cc(C)ccc3C)CC2)cc1,-18.8% (inactive),–
COc1ccc2[nH]cc(CCNc3ncnc4ccc(-c5ccoc5)cc34)c2c1,–,5.01 µM (active)
CN(C)Cc1ccccc1-c1nc(N(C)Cc2ccco2)c2ccccc2n1,–,0.794 µM (active)
O=C(c1cccc(F)c1)N1CCC2(CCN(Cc3nccs3)CC2)CC1,-11% (inactive),–
O=C(O)[C@@H](O)c1ccc(F)cc1,4.43% [at 11.4 µM] (inactive),–
CC(=O)N1CCC2(CCN(Cc3nccs3)CC2)CC1,-17.9% (inactive),–
CC(C)c1ccc(-c2nnn(CCC(=O)O)n2)cc1,6.28% (inactive),–
COc1ccc(CNc2ccnc(-c3ccc(C(=O)N(C)C)cc3)n2)c(OC)c1,-5.55% (inactive),–
COc1ccc(N2CCN(S(=O)(=O)c3ccc4c(c3)CCCC4)CC2)c([N+](=O)[O-])c1,-12.9% (inactive),–
CC(C(=O)NC1CCCC1)N(C(=O)c1ccc(-c2ccccc2)[nH]1)c1ccccc1F (stereo not drawn),-20.3% (inactive),–
CCc1c(C)nc(N)n2c(SCC(=O)Nc3ccccc3)nnc12,–,1.41 µM (active)
O=C(OCCCN1CCCCC1)c1ccc(O)cc1,–,5.62 µM (active)
COc1ccc2[nH]cc(CCNc3nc(-c4cccnc4)nc4ccccc34)c2c1,–,6.31 µM (active)

SMILES,"activity, negative = inhibition",AC50
COc1ccc(NC2=NC(=S)N(c3ccc(C)cc3)C23CCCCC3)cc1,23% (inactive),–
O=C(O)c1ccc(C(=O)c2ccccc2C(=O)O)cc1C(=O)O,8.1% [at 11.4 µM] (inactive),–
CCCCCCCCCCCCCCCCCC(=O)O[C@H](CC(=O)O)C[N+](C)(C)C,10.3% (inactive),–
CN(C(=O)Cn1nnc(-c2cccc(C(F)(F)F)c2)n1)C1CCCCC1,27.7% (inactive),–
CN1CCc2c(c3ccccc3n2Cc2ccccc2)C1,–,3.16 µM (active)
O=c1c2ccccc2nc2n1CCC2,22.4% (inactive),–
COc1ccc(N2C(=O)CSC2c2cccc(F)c2)c(OC)c1 (stereo not drawn),17.9% (inactive),–
COc1ccc2[nH]c(=O)c(CN(CCO)C(=O)c3cccs3)cc2c1,5.47% (inactive),–
CN(C)C(=O)c1ccc(-c2cc(NCc3cccnc3)ncn2)cc1,-7.64% (inactive),–
CCN1CCN(c2nc3c(c(=O)[nH]c(=O)n3C)n2CCCSc2ncccn2)CC1,-7.52% (inactive),–
COC(=O)C1=C(NC(=O)c2cccs2)CCS1,12.9% (inactive),–
Cc1ccccc1S(=O)(=O)Oc1ccccc1C(=O)Oc1ccccc1,-7.88% (inactive),–
CCCC[C@@H]1C[C@H]1C(NC(=O)Cc1ccccc1)c1ccc(-c2ccccc2)cc1 (stereo partly drawn),–,inactive
O=C(O)/C(=C\c1ccc(O)cc1)c1cccc2ccccc12,-6.42% [at 11.4 µM] (inactive),–
COc1ccc(Oc2ncc3nc(C)c(=O)n(C)c3n2)cc1,-3.79% (inactive),–
Nc1ccc(S(=O)(=O)Nc2ccc(Cl)nn2)cc1,6.78% [at 25.6 µM] (inactive),–
Cc1ccc(C)c(N/C(N)=N/c2nc(C)cc(C)n2)c1,–,0.794 µM (active)
COc1ccc(C(C(=O)NC2CCCCC2)N(C(=O)Cc2c[nH]c3ccccc23)c2ccc(NC(C)=O)cc2)cc1OC (stereo not drawn),-30.5% (inactive),–
CCSc1nc2nc(C)cc(C)n2n1,0.804% (inactive),–
COc1ccc(CNc2ncncc2-c2ccc3c(c2)OCO3)c(OC)c1,–,0.794 µM (active)
CCCc1c(O)c2ccccc2n(-c2ccccc2)c1=O,1.37% (inactive),–
CCN(C(=O)c1cnc(N2CCN(c3ncccn3)CC2)c2ccccc12)c1cccc(Cl)c1,–,10 µM (active)
COc1ccccc1NC(=S)NNC(=O)c1c(Cl)c(C)nn1C,-7.8% (inactive),–
COc1ccc2c(c1)c(CC(=O)O)c(C)n2Cc1ccc(Cl)cc1,-6.32% (inactive),–
CC(C)CN1CCC2(CC1)CCN(C(=O)c1cccc(F)c1)CC2,–,5.01 µM (active)
O=C1Nc2ccc([N+](=O)[O-])cc2C1(O)N1CCCCCC1 (stereo not drawn),-2.3% (inactive),–

SMILES,"activity, negative = inhibition",AC50
COc1ccc(-c2cnnn2-c2ccc(NC(=O)c3ccco3)cc2)cc1OC,–,10 µM (active)
CCCNC(=O)OC[C@@H]1O[C@H](CCO/N=C\c2ccc(C(=O)N3[C@H](c4ccc(C)cc4)[C@@H](C)CC[C@H]3C(=O)OC)cc2)C=C[C@@H]1Oc1ccc(OC)cc1,9.53% [at 11.4 µM] (inactive),–
Cc1ccc(OCC(=O)NNC(=O)CCc2ccccc2)cc1,–,inactive
CNC(=O)NC(=S)NC(=O)c1ccc(OC)cc1,-4.2% (inactive),–
Cc1cc(C)cc(C(=N)c2ccccc2Cc2cccc3ccccc23)c1,5.99% [at 11.4 µM] (inactive),–
CN(Cc1cc2ccccc2[nH]c1=O)S(C)(=O)=O,-11.9% (inactive),–
c1cncc(CNc2ncn[nH]2)c1,5.73% [at 11.4 µM] (inactive),–
C[C@@H](C1=C(CCN(C)C)Cc2ccccc21)c1ccccn1,–,12.6 µM (active)
CC(C)NC[C@@H](O)c1ccc(O)c2ncccc12,-18.5% [at 11.4 µM] (inactive),–
CN(C)CCNc1ncnc2c1sc1nc(N3CCOCC3)c3c(c12)CC(C)(C)SC3,-6.95% (inactive),–
CC(C)NC(=O)N1CCCC2(CCN(C(=O)c3cccn3C)CC2)C1,-1.09% (inactive),–
O=C(Nc1ccccc1)c1ccccc1CC[N+](=O)[O-],7.91% (inactive),–
CCCCCn1c(SCc2ccncc2)nc2cc(C(=O)NCc3ccco3)ccc2c1=O,–,0.794 µM (active)
Cc1ccc2[nH]c(=O)c(NC(N)=S)nc2c1,-20.2% (inactive),–
Cc1ccc(CS(=O)(=O)CCC(=O)NCCCN2CCCC2=O)cc1,-2.33% (inactive),–
O=C(ON=C1CCN(S(=O)(=O)c2ccccc2)CC1)c1ccccc1,-11.1% (inactive),–
O=C1c2cccc3c(Cl)ccc(c23)C(=O)N1O,10.7% (inactive),–
O=c1c2c(-c3ccc(Cl)cc3)csc2nc2n1CCC2,-19.4% (inactive),–
O=C(O)CSCCc1ccccc1,-0.751% [at 11.4 µM] (inactive),–
O=S(=O)(c1ccc(Br)cc1)N1CCN(S(=O)(=O)c2ccc(Br)cc2)CC1,-1.87% [at 11.4 µM] (inactive),–
COc1ccc(-n2c(=O)c(C)nc3cnc(Oc4ccccc4)nc32)cc1,-18.4% (inactive),–
c1ccc(CNc2ncncc2-c2ccc3c(c2)OCO3)cc1,–,12.6 µM (active)
Cc1ccnc(N2C(=O)C3C4CC(C(Br)C4Br)C3C2=O)c1 (stereo not drawn),38.8% (inactive),–
C=CCNC(=O)c1ccc(Cn2c(=S)[nH]c3cc4c(cc3c2=O)OCO4)cc1,8.13% (inactive),–
O=C(CN(Cc1ccccc1Cl)C(=O)c1ccc(CN2CCOCC2)o1)NCC1CCCO1 (stereo not drawn),–,7.08 µM (active)
O=C(C[C@@H](c1ccccc1)N1CCCCC1)c1ccccc1,-19.2% [at 11.4 µM] (inactive),–

SMILES,"activity, negative = inhibition",AC50
COC(=O)N1CCC2(CCCN(C(=O)Nc3ccc(OC)cc3)C2)CC1,2.1% (inactive),–
COc1ccc(N2CCN(Cc3nc4c(c(=O)[nH]c(=O)n4C)n3CCCc3ccccc3)CC2)cc1,-9.2% (inactive),–
CC1=NN(c2ccccc2)C(=O)C1C(=O)c1ccc(Cl)cc1 (stereo not drawn),0.392% (inactive),–
CN1CCCC1CCNC1C2CC3CC(C2)CC1C3 (stereo not drawn),-4.6% (inactive),–
O=C(NNC(=S)NC(=O)c1cccnc1)c1ccccc1,-3.01% (inactive),–
O=C(Nc1cccc(Cl)c1)N1CCN2C(=O)c3ccccc3C12c1ccccc1 (stereo not drawn),–,10 µM (active)
CCNc1ncc2nc(-c3ccccc3)c(=O)n(C)c2n1,-0.71% (inactive),–
O=c1cnc2cnc(Oc3cccc(Cl)c3)nc2n1C1CC1,-8.64% (inactive),–
CC1CN(C(=O)COc2ncnc3ccccc23)CC(C)O1 (stereo not drawn),-0.13% (inactive),–
Cc1cccc(NC(=S)NC(=O)CCc2ccccc2)c1,-17.4% (inactive),–
COc1ccc(Oc2ncc3nc(C)c(=O)n(-c4ccc(OC)cc4)c3n2)cc1,-5.24% (inactive),–
CC(C)[C@@H]1NC(=O)[C@H](CCCCN)NC(=O)[C@H](Cc2c[nH]c3ccccc23)NC(=O)[C@H](Cc2ccc(O)cc2)NC(=O)[C@H](C)N(C)C(=O)[C@H](Cc2ccccc2)NC1=O,2.29% (inactive),–
COc1cc([C@H](O)CO)ccc1O,-1.2% (inactive),–
COC(=O)CN(c1ccccn1)S(=O)(=O)c1ccccc1,9.48% (inactive),–
CCOC(=O)c1ccccc1NC(=O)/C(C)=C/C(=O)O,1.49% (inactive),–
CCOc1ccc(NC(=S)N(Cc2ccc(Cl)cc2)Cc2ccco2)cc1,–,7.94 µM (active)
Cc1ccccc1-n1ncc2c(SCC(=O)N3c4ccccc4CC3C)ncnc21 (stereo not drawn),-4.18% (inactive),–
O=C(/C=C/c1ccc(Br)cc1)NC1CCCCCC1,-29.1% (inactive),–
CCC(=O)n1nc(-c2ccc(OC)cc2)nc1N,-3.17% (inactive),–
CC(=O)c1cc(C#N)c(Oc2ccc(F)cc2)nc1C,8.22% (inactive),–
COc1ccc(S(N)(=O)=O)cc1C(=O)NCCCN1CCN(c2cccc(Cl)c2)CC1,-25.8% (inactive),–
CCS(=O)(=O)N1CCC(C(=O)NCC2CCCO2)CC1 (stereo not drawn),10.9% (inactive),–
Cn1cc(-c2nc3cnc(N4CCNCC4)nc3n(C)c2=O)c2ccccc21,-6.12% (inactive),–
C[C@@]1(C(NC(=O)c2ccc(-c3ccccc3)cc2)c2ccc(Cl)cc2)C[C@H]1C1CCCCC1 (stereo partly drawn),3.15% (inactive),–
CCN1CCN(c2nc(-c3ccccn3)nc3ccccc23)CC1,-25.3% (inactive),–
